# In PubChem BioAssay:
# Where “and” joins values, the source holds several entries; their conditions need not be identical. Equal entries are not always repeated. Calls of active or inactive are those of the source.
# Experiments:
# [1] = binders of probe aFSTL3 on microarray, primary screen, stem cell growth factor project, biochemical, small-molecule microarray, fluorescence 635/667 (AID 1064); conditions: higher = more signal;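 also: measures binding of the biotinylated anti-FSTL3 antibody to printed compounds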
# [2] = binders from COS7 lysate, DM2A8 probe, primary screen, torsin A project, cell lysate, small-molecule microarray, fluorescence 635/667 (AID 1065); conditions: higher = more signal, COS7 lysate expressing mutant human TOR1A
# [3] = binders of probe aFGF2 on microarray, primary screen, stem cell growth factor project, biochemical, small-molecule microarray, fluorescence 635/667 (AID 1067); conditions: higher = more signal;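 also: measures binding of biotinylated aFGF2 protein to printed compounds on slides; z-score merges feature fluorescence and signal-to-noise across triplicate slides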
# [4] = binders of probe aFGF10 on microarray, primary screen, stem cell growth factor project, biochemical, small-molecule microarray, fluorescence 635/667 (AID 1071); conditions: higher = more signal;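 also: score merges 667 nm spot intensity and signal to noise from triplicate slides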
# [5] = biological target: Neurogenic locus notch homolog protein 2 (Homo sapiens) (UniProt Q04721); assay: Notch2 binders on small-molecule microarrays, primary screen, biochemical, small-molecule microarray, 635 nm fluorescence, stem cell growth factors (AID 1073); conditions: Notch2 binding, higher = more signal
# Sequence of Neurogenic locus notch homolog protein 2 (Homo sapiens) (Q04721 whole entry, looked up, canonical isoform): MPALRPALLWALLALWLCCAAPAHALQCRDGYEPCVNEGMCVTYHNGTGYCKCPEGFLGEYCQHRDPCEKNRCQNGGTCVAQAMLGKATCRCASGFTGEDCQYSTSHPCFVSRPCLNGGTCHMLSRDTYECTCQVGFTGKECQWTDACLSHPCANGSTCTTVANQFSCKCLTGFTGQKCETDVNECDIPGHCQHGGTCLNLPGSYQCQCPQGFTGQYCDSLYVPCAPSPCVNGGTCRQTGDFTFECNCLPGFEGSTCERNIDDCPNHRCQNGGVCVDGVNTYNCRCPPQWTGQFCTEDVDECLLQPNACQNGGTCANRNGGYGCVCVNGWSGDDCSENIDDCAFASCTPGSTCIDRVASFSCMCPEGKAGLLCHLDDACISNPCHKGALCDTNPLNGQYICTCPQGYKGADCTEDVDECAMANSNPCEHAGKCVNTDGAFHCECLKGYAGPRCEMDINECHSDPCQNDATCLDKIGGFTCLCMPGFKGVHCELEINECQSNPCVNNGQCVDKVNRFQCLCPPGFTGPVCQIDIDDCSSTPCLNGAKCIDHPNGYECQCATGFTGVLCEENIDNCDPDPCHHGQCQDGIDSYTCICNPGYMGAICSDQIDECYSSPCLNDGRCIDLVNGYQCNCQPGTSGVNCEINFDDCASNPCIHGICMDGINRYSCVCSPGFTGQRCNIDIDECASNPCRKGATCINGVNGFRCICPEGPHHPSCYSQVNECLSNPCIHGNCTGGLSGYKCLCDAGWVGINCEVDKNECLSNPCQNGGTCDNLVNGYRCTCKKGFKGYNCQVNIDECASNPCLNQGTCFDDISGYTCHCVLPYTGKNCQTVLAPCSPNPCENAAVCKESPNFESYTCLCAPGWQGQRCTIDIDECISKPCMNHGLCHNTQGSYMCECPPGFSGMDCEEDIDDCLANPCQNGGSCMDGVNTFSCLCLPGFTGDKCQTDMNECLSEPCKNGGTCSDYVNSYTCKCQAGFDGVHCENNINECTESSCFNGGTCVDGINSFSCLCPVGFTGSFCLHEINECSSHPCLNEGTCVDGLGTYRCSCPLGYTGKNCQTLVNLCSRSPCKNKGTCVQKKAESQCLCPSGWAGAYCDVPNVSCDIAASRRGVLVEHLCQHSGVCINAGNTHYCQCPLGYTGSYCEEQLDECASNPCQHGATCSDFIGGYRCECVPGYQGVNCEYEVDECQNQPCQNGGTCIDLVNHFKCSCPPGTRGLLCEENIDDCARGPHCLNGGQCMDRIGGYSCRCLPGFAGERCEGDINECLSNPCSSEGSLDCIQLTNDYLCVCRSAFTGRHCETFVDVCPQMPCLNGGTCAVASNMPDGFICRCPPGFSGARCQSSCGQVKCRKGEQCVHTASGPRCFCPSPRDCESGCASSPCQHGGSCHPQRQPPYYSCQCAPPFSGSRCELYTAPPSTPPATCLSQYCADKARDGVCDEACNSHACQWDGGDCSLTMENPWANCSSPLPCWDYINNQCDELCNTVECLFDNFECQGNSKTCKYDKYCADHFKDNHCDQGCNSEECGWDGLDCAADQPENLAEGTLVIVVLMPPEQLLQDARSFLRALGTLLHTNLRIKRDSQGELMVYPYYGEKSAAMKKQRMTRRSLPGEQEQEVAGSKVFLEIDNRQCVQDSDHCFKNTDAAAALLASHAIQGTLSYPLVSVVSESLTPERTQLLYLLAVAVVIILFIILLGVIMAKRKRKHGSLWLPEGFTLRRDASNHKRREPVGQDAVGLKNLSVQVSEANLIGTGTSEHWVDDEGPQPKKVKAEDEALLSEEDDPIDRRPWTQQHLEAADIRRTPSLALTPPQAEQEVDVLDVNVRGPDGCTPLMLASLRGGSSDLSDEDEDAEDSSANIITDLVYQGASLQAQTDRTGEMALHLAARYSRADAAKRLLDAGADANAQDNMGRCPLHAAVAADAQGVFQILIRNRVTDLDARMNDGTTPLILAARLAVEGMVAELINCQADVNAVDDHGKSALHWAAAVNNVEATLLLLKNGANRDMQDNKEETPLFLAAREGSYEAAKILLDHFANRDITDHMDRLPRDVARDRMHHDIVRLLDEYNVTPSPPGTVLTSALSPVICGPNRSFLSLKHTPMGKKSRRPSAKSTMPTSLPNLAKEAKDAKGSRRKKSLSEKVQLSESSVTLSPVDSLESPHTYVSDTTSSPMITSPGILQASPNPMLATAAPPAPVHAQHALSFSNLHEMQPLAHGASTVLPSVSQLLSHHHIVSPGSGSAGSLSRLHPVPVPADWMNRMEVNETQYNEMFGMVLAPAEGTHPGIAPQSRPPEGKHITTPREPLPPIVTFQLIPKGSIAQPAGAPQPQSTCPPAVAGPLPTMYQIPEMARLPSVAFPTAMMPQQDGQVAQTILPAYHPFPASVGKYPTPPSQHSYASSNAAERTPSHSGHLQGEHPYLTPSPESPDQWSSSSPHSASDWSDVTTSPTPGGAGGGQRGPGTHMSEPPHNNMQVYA
# [6] = biological target: Pro-neuregulin-1, membrane-bound isoform (Homo sapiens) (UniProt Q02297); assay: NRG1 binders on small-molecule microarrays, primary screen, psychiatric disease protein project, biochemical, small-molecule microarray, fluorescence 635/667 (AID 1075); conditions: NRG1 binding, 635 nm fluorescence, higher = more signal;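 also: score combines 667 nm spot fluorescence with signal to noise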
# [7] = test system: Neuregulin-1 EGF-like domain; assay: binders of neuregulin-1 EGF-like domain, primary screen, biochemical, small-molecule microarray, 635 nm fluorescence (AID 1081); conditions: small-molecule microarray binding, higher = more signal;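 also: binding of the protein to compounds printed on small-molecule microarray slides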
# [8] = FRG1 promoter luciferase signal modulators, primary screen, FRG1 inhibition for FSHD, cell-based, C2C12 myotubes, firefly/Renilla luciferase, luminescence (AID 1084); conditions: higher = more signal, called active from +8 up or from −8 down
# [9] = binders of probe aFST on microarray, primary screen, stem cell growth factor project, biochemical, small-molecule microarray, fluorescence 635/667 (AID 1086); conditions: higher = more signal;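 also: score merges 667 nm fluorescence with signal-to-noise of each printed compound spot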
# [10] = binders of probe aHhip on microarray, primary screen, stem cell growth factor project, biochemical, small-molecule microarray, fluorescence 635/667 (AID 1087); conditions: higher = more signal;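 also: score merges spot fluorescence at 667nm with spot signal to noise ratio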
# [11] = test system: PRMT1 (protein arginine N-methyltransferase 1); assay: PRMT1 binders on small-molecule microarrays, primary screen, biochemical, small-molecule microarray, 635 nm fluorescence (AID 1088); conditions: small-molecule microarray binding, higher = more signal;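 also: binding of Prmt1 protein to compounds spotted on small-molecule microarray slides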
# [12] = yeast growth modulation, basal conditions, primary screen, YJM789 clinical isolate, OD600, 24 h (AID 1089);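 also: growth of clinical yeast isolate S. cerevisiae YJM 789 seeded 1000 cells per well; test concentration not given here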; conditions: S. cerevisiae YJM789 growth, higher = more signal, called active from +8 up or from −8 down
# [13] = fission yeast growth modulation, primary screen, strain 972, OD600, 24 h, no modulator (AID 1090);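 also: basal condition with compound alone and no growth modifier present; test concentration not given here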; conditions: S. pombe 972 growth, higher = more signal, called active from +8 up or from −8 down
# [14] = S. cerevisiae growth modulation with rapamycin, primary screen, strain BY4716, OD600, 96 h (AID 1091); conditions: higher = more signal, called active from +8 up or from −8 down; also: test concentration not given here
# [15] = biological target: Torsin-1A-interacting protein 2 (Homo sapiens) (UniProt Q8NFQ8); assay: LULL1 binders on small-molecule microarray, primary screen, cell lysate, human LULL1 lysate, 635/667 nm fluorescence (AID 1092); conditions: hLULL1 lysate binding, 635 nm fluorescence, higher = more signal;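 also: probe is lysate of COS7 cells overexpressing human LULL1; score merges per-feature 667 nm fluorescence with signal-to-noise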
# [16] = E. coli growth modulation, two-sided OD650, primary screen, E. coli filamentation project, strain DRC41, 24 h (AID 1093); conditions: OD650, 24 h, higher = more signal, called active from +8 up or from −8 down;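 also: MC1000 strain lacking acrAB efflux and sulA so SOS filamentation is blocked; test concentration not given here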
# [17] = small-molecule microarray binders of probe aLefty2, primary screen, biochemical, biotinylated probe, 635/667 nm fluorescence (AID 1094); conditions: higher = more signal;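 also: score merges spot fluorescence near 667 nm with spot signal-to-noise ratio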
# [18] = test system: Noggin (protein binding on small-molecule microarray); assay: Noggin binders on small-molecule microarray, primary screen, biochemical, 635/667 nm fluorescence (AID 1095); conditions: 635 nm fluorescence, higher = more signal;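 also: score merges 667 nm feature fluorescence with signal to noise over triplicate slides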
# [19] = biological target: Neurogenic locus notch homolog protein 3 (Homo sapiens) (UniProt Q9UM47); assay: NOTCH3 binders on small-molecule microarray, primary screen, biochemical, 635/667 nm fluorescence (AID 1096); conditions: NOTCH3 binding, 635 nm fluorescence, higher = more signal
# Sequence of Neurogenic locus notch homolog protein 3 (Homo sapiens) (Q9UM47 whole entry, looked up): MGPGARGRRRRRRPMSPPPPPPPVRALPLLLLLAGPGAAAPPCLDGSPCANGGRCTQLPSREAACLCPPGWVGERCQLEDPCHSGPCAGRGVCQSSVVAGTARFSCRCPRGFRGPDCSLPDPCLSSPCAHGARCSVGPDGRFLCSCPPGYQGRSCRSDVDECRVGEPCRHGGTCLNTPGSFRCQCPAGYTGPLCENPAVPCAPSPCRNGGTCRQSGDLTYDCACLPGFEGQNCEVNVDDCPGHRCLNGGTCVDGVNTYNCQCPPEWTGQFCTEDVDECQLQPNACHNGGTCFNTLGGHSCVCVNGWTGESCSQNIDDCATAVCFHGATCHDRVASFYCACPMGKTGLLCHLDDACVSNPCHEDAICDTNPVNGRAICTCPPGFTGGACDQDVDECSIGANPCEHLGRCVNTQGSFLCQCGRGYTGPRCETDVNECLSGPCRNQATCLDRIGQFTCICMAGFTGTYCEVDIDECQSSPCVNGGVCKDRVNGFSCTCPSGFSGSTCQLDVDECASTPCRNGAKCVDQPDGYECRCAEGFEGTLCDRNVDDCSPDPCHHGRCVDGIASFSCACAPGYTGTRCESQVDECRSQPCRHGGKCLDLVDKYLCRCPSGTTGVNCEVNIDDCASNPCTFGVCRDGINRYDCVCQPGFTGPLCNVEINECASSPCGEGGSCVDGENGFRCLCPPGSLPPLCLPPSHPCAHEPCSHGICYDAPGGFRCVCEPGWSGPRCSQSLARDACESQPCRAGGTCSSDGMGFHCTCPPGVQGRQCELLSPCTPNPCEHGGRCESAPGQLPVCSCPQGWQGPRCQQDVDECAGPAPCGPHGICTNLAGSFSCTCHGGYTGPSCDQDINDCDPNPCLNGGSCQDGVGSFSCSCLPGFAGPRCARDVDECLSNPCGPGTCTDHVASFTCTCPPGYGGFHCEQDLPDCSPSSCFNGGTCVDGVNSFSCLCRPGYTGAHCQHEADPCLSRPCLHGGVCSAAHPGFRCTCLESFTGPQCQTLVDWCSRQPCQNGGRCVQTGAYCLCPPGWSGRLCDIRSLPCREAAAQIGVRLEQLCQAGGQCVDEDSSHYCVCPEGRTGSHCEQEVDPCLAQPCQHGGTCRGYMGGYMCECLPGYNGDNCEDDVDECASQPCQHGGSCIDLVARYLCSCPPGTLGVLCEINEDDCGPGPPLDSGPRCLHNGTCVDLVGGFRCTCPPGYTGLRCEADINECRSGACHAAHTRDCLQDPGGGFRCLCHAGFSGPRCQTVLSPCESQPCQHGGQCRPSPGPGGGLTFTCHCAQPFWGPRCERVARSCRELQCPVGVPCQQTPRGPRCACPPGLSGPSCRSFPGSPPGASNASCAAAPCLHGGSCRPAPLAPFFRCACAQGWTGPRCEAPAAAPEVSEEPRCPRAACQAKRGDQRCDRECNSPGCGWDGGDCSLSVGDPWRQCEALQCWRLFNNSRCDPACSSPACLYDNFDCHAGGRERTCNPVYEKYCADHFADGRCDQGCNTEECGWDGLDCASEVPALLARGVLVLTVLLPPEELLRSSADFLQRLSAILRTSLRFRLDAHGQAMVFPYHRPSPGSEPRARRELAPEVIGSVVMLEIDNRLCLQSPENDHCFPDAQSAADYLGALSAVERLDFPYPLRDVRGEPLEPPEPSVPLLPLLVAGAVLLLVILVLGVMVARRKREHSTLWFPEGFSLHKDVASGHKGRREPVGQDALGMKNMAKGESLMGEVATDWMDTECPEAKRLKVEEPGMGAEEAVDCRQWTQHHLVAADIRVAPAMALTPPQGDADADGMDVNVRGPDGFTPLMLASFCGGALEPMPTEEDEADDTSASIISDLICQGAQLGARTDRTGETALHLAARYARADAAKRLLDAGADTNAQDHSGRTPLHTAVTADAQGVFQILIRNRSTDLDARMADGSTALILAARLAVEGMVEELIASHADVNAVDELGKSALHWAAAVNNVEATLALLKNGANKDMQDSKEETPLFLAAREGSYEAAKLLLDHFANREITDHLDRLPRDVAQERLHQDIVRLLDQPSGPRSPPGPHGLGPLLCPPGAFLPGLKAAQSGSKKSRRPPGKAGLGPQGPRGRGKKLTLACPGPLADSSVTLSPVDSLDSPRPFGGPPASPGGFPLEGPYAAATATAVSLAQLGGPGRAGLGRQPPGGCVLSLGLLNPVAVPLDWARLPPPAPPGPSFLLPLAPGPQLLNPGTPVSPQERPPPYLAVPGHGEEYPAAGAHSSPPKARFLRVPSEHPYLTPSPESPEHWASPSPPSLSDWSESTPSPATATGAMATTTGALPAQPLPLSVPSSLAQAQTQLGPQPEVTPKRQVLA
# [20] = small-molecule microarray binders of probe aEGFR, primary screen, biochemical, biotinylated probe, 635/667 nm fluorescence (AID 1097); conditions: higher = more signal;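 also: probe is a biotinylated anti-EGFR antibody binding compounds printed on slides; score combines fluorescence near 667 nm and signal to noise of each spot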
Compound,composite z-score [1],composite z-score [2],composite z-score [3],composite z-score [4],composite z-score [5],composite z-score [6],composite z-score [7],z-score [8],composite z-score [9],composite z-score [10],composite z-score [11],z-score [12],z-score [13],z-score [14],composite z-score [15],z-score [16],composite z-score [17],composite z-score [18],composite z-score [19],composite z-score [20]
CC(C)N1CC=CC23O[C@@H]4C=CCCOC(=O)C4[C@H]2C(=O)N(C(C)CO)[C@@H]3C1=O (stereo not given in full),0.886 and 0.781,0.543 and -0.0534,-0.158 and -0.116,-1.39 and -0.751,-0.0092 and -0.882,2.21 and -0.35,0.958 and 0.694,-0.746 (inactive) and 0.0086 (inactive),-0.828 and -0.509,-0.178 and 0.0176,1.18 and -0.323,-1.29 (inactive) and 0.11 (inactive),-1.18 (inactive) and -1.07 (inactive),-1.28 (inactive) and 0.687 (inactive),3.21 and -0.371,2.82 (inactive) and 2.22 (inactive),-0.0911 and -0.043,-1.14 and -0.975,-0.22 and -0.455,-0.317 and -0.308
CO[C@H]1COC(=O)[C@H](C)NC(=O)CC=C[C@@H](C)[C@H](OC)COC(=O)CC=C[C@@H]1C,-0.748,2.16,-0.125,-0.0919,-0.362,-0.745,0.0232,-0.628 (inactive),-0.0994,0.201,1.4,1.17 (inactive),0.306 (inactive),1.13 (inactive),-0.247,1.3 (inactive),-0.235,1.32,0.164,0.0556
O=C1[C@H]2[C@H]3[C@H](O)[C@H](O)CC(=NOCc4ccccc4)[C@H]3CC[C@H]2C(=O)N1Cc1ccccc1,-0.51,0.887,-0.109,0.186,0.189,-0.226,-0.263,0.224 (inactive),0.223,-0.274,-1,-2.04 (inactive),-2.07 (inactive),-1.04 (inactive),-0.336,0.582 (inactive),-0.234,0.439,0.273,-0.126
CCOC(=O)CCN1C(=O)[C@H]2[C@H]3[C@H](O)[C@H](O)CC(=NNC(=O)OCC)[C@@H]3CC[C@H]2C1=O,-0.144,0.303,-0.0459,0.348,0.708,-0.388,-0.0801,0.142 (inactive),0.62,-0.0994,0.763,-0.373 (inactive),-0.769 (inactive),-0.491 (inactive),0.45,0.441 (inactive),0.0634,0.531,0.316,0.095
CO[C@H]1COC(=O)CC=C[C@@H](C)COC(=O)[C@H](CCSC)NC(=O)CC=C[C@@H]1C,-0.638 and -0.893,2.71 and 2.84,0.561 and -0.386,-0.174 and -0.853,-0.375 and -0.583,-0.591 and -1.25,1.01 and 0.444,-0.172 (inactive) and -0.845 (inactive),0.536 and 0.0907,0.12 and -0.154,1.55 and 1.54,0.833 (inactive) and -0.697 (inactive),-0.201 (inactive) and -0.712 (inactive),0.35 (inactive) and -0.862 (inactive),-0.649 and -1.15,0.32 (inactive) and -0.145 (inactive),-0.114 and -0.0629,1.64 and 2.04,0.593 and 0.59,0.49 and 0.59
CO[C@@H]1COC(=O)CC=C[C@H](C)[C@@H](NS(=O)(=O)c2ccc(C)cc2)COC(=O)CC=C[C@@H]1C,-0.226 and -0.425,0.711 and 1.44,-0.234 and -0.127,0.433 and -0.153,0.671 and -0.333,0.0292 and -0.476,0.628 and 0.956,0.994 (inactive) and 0.445 (inactive),0.0151 and 0.106,0.113 and -0.0391,1.16 and 1.54,0.403 (inactive) and -0.552 (inactive),-0.733 (inactive) and -0.194 (inactive),0.62 (inactive) and -1.52 (inactive),0.633 and -0.853,0.56 (inactive) and 0.132 (inactive),-0.0785 and -0.186,1.27 and 1.31,0.634 and 0.525,-0.115 and 0.0097
CC(CO)N1C(=O)[C@@H]2C3C(=O)OCCC=C[C@H]3OC23C=CCN(c2ccc4ccccc4c2)C(=O)[C@@H]13 (stereo not given in full),0.265 and -1.11,-1.36 and -0.483,-0.0689 and -0.36,-0.282 and -0.642,-0.704 and -1.04,0.0944 and 1.21,0.713 and 1.19,0.544 (inactive) and 1.81 (inactive),-0.0414 and 0.226,-0.388 and -0.937,0.6 and -0.266,1.09 (inactive) and -1.28 (inactive),-0.169 (inactive) and -1.95 (inactive),0.127 (inactive) and -0.589 (inactive),3.39 and 0.763,-0.138 (inactive) and -0.757 (inactive),-0.116 and -0.192,-0.571 and -0.51,0.259 and 0.0899,-0.324 and -0.343
COC(=O)[C@@]1(Cc2ccccc2)[C@H]2c3cc(C(=O)N(C)C)n(C[C@H](O)CO)c3C[C@H]2CN1C(=O)c1ccccc1,0.323 and 0.439,-0.347 and 0.188,0.0002 and -0.0065,0.122 and 0.158,1.15 and 1.53,2.1 and 2.01,1.47 and 1.03,1.92 (inactive) and 0.827 (inactive),0.606 and 0.955,0.174 and 0.192,-0.576 and -0.197,0.745 (inactive) and 0.53 (inactive),-0.421 (inactive) and 0.883 (inactive),0.565 (inactive) and 0.696 (inactive),3.69 and 2.3,-0.527 (inactive) and -0.856 (inactive),-0.052 and 0.0305,-0.634 and -0.737,-0.349 and -0.0109,-0.228 and 0.0395
